Only some compounds are listed: those with a hit (about 1.1% of all), similar ones and a draw of the others.
RN4220 kill: kills Staphylococcus aureus RN4220; AID 1259311; actives 0.33% (n = 330,000); inhibition, % (test concentration not listed); S. aureus RN4220 growth, OD600, 16 h; in the data active = inhibition above about 85%;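 note: plate controls were untreated cells for no effect and reference antibiotic for full effect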
SSB-PriA inh: K. pneumoniae PriA-SSBct interaction inhibition; AID 1272365; AlphaScreen SSBct-PriA binding, biotinylated peptide; actives 0.6% (n = 430,000); inhibition, % at 33 µM; in the data active = inhibition mostly above about 37%, no sharp cut-off; inactive = mostly below about 20%;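 note: plate controls were negative control peptide for no effect and reference peptide for full effect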
Sa ugtP lethal: growth inhibition of S. aureus ugtP deletion strain; S. aureus RN4220 ugtP deletion, OD600 growth, 16 h; growth inhibition, % (concentration not given with the values); actives 0.54% (n = 330,000); AID 1259309; in the data active = growth inhibition above about 68%;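 note: plate controls were untreated wells for no effect and antibiotic for full effect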
Mtb hypoxia inh: reduces hypoxia-regulated biosensor signal in M. tuberculosis; actives 0.1% (n = 300,000); M. tuberculosis hypoxia-regulated fluorescent reporter, fluorescence; fluorescence inhibition, % (test concentration not listed); in the data active = fluorescence inhibition mostly above about 23%, no sharp cut-off; inactive = mostly below about 17%
* marks the source's active call; other numbers are inactive results.

What do the screens show for `O=c1cc(-c2ccccc2)[nH]n1-c1ccccc1`?
RN4220 kill: 5.9; SSB-PriA inh: 10.0; Sa ugtP lethal: -0.6; Mtb hypoxia inh: 6.6

What do the screens show for `CC1CCC(C(C)C)C(OC(=O)Cn2c(-c3ccc(Br)cc3)[n+](C)c3ccccc32)C1` (configuration not stated)?
RN4220 kill: 100.0*; SSB-PriA inh: 9.9; Sa ugtP lethal: 100.3*

How did COc1ccc(Cn2c(O)c(C=NNC(=O)c3ccccc3)c(=O)[nH]c2=O)cc1 do in these assays?
SSB-PriA inh: 7.9

What do the screens show for `Cc1nn(-c2ccc(Cl)cc2)c(=O)c2ccccc12`?
RN4220 kill: 5.1; SSB-PriA inh: -7.5; Sa ugtP lethal: 7.6; Mtb hypoxia inh: 13.1

What do the screens show for `CCSc1ccccc1C(=O)Nc1cc(C2CC2)nn1-c1nc(C)cc(=O)[nH]1`?
SSB-PriA inh: -13.0

What do the screens show for `COC(=O)C1CC(Oc2ccccc2F)CN1S(=O)(=O)c1cccs1` (configuration not stated)?
SSB-PriA inh: 1.0

Results for O=C(Nc1cccc(-c2nn[nH]n2)c1)c1ccc(Br)s1 ?
RN4220 kill: -2.5; SSB-PriA inh: 115.6*; Sa ugtP lethal: -8.2; Mtb hypoxia inh: 0.9

Results for COc1ccc(Cl)cc1C(=O)NCCNc1cc(N2CCOCC2)nc(C)n1 ?
SSB-PriA inh: -10.0

Results for Cn1cc(S(=O)(=O)N2CCCNCC2)cn1 ?
SSB-PriA inh: 6.0

How did O=Cc1c(N2CCSCC2)nc2ccccn2c1=O do in these assays?
RN4220 kill: 0.3; SSB-PriA inh: 0.8; Sa ugtP lethal: 1.5; Mtb hypoxia inh: 40.2*

Results for COc1ccc(-c2c(-c3ccccc3OC)sc3ccccc23)cc1 ?
RN4220 kill: -10.5; SSB-PriA inh: 1.3; Sa ugtP lethal: 87.4*; Mtb hypoxia inh: 2.2

What do the screens show for `O=C(CSc1n[nH]c(-c2ccccn2)n1)N1c2ccccc2Sc2ccccc21`?
SSB-PriA inh: 58.0

Results for O=C(/C=C/c1ccccc1)N1CCN(CCN2C(=O)c3cccc4cccc(c34)C2=O)CC1 ?
RN4220 kill: 82.8; SSB-PriA inh: 1.3; Sa ugtP lethal: 97.7*; Mtb hypoxia inh: -2.7

What do the screens show for `COc1ccc(C=NOCc2ccccc2C#N)c(OC)c1`?
RN4220 kill: -3.4; SSB-PriA inh: -3.3; Sa ugtP lethal: -8.5; Mtb hypoxia inh: -2.7

Results for Cc1ccnc(NS(=O)(=O)c2ccc(NC(=O)C3CCCCC3)cc2)n1 ?
RN4220 kill: 5.5; SSB-PriA inh: -8.6; Sa ugtP lethal: 3.3; Mtb hypoxia inh: 8.7

How did CC(=O)c1nn(-c2ccccc2)cc1C(=O)c1ccc(C)cc1 do in these assays?
RN4220 kill: 3.3; SSB-PriA inh: -4.0; Sa ugtP lethal: -1.4; Mtb hypoxia inh: -0.3

Results for O=[N+]([O-])c1ccc(Nc2c([N+](=O)[O-])ccc3c2=NC2(CCCCC2)N=3)cc1 ?
SSB-PriA inh: 90.0*

What do the screens show for `COc1cccc(NC(=O)C(C)SC2=Nc3ccccc3C3=NC(c4ccccc4)C(=O)N23)c1` (configuration not stated)?
SSB-PriA inh: -6.0

How did Oc1ccccc1N=Cc1ccc[nH]1 do in these assays?
RN4220 kill: 12.3; SSB-PriA inh: 0.3; Sa ugtP lethal: -0.5; Mtb hypoxia inh: 81.1*

Results for Cc1ccc2c(C)nc(NC(N)=NS(=O)(=O)c3ccc([N+](=O)[O-])cc3)nc2c1 ?
SSB-PriA inh: -1.6

What do the screens show for `O=C(c1cc(C2CC2)on1)N(CCc1ccccc1)Cc1ccccn1`?
SSB-PriA inh: -10.0

What do the screens show for `CC1(C)COCN1S(=O)(=O)c1ccc(C(=O)Nc2nnc(-c3ccc(Cl)s3)o2)cc1`?
RN4220 kill: 99.6*; SSB-PriA inh: -5.1; Sa ugtP lethal: 98.4*; Mtb hypoxia inh: 4.8

What do the screens show for `Cn1c(SCC(=O)NCc2ccco2)nc2c(-c3ccccc3)csc2c1=O`?
SSB-PriA inh: -18.0

What do the screens show for `CCc1cc(C(=O)OC)c(NC(=O)C2SC(=Nc3ccccc3)N(c3ccccc3)C2=O)s1` (configuration not stated)?
SSB-PriA inh: 11.0

Results for COc1cccc(-c2csc(NC(=O)c3ccc(C(=O)c4ccccc4)cc3)n2)c1 ?
SSB-PriA inh: -9.0

What do the screens show for `COC(=O)Nc1ccc2c(c1)N(C(=O)C(C)C)CCC2`?
SSB-PriA inh: 7.0

How did Cc1ccc(N2CC(NC(=O)N3CCC(C(N)=O)CC3)CC2=O)cc1C (configuration not stated) do in these assays?
SSB-PriA inh: 13.0

What do the screens show for `CN(C)CCN(C(=O)c1ccc(Cl)cc1Cl)c1nc2cc3c(cc2s1)OCO3`?
SSB-PriA inh: 22.0

How did COc1cc(C2C(C#N)=C(N)Oc3n[nH]c(-c4ccncc4)c32)cc(OC)c1OC (configuration not stated) do in these assays?
RN4220 kill: 2.1; SSB-PriA inh: 5.8; Sa ugtP lethal: -0.1

What do the screens show for `O=C1NC(=S)N(S(=O)(=O)c2c(Cl)cccc2Cl)C1Cc1ccccc1` (configuration not stated)?
SSB-PriA inh: 86.0*

How did Cc1ccc2nc(SCC(=O)c3c[nH]c4ccccc34)[nH]c2c1 do in these assays?
RN4220 kill: -4.9; SSB-PriA inh: 0.2; Sa ugtP lethal: -12.1; Mtb hypoxia inh: 3.3

Results for CCCN1CCCc2cc(CCNC(=O)C(=O)Nc3ccc(OC)c(Cl)c3)ccc21 ?
SSB-PriA inh: 37.0

What do the screens show for `COc1ccccc1N1CCN(C(=O)COc2cc(C)nc(-c3ccc(Cl)cc3)n2)CC1`?
SSB-PriA inh: -13.0

Results for Cc1cccc(NC(=O)NCc2ccc3c(c2)cc(C)n3C)c1 ?
RN4220 kill: 2.9; SSB-PriA inh: 45.9*; Sa ugtP lethal: 3.5; Mtb hypoxia inh: 9.8

Results for Cc1ccc(-c2nnc(SCC#CCOC(=O)c3cccs3)o2)cc1 ?
RN4220 kill: 10.9; SSB-PriA inh: -50.4; Sa ugtP lethal: 6.9; Mtb hypoxia inh: 16.4

How did Nc1c(Cl)ncnc1NN=Cc1ccccn1 do in these assays?
RN4220 kill: -3.1; SSB-PriA inh: 110.4*; Sa ugtP lethal: -5.3; Mtb hypoxia inh: 1.8

How did COc1ccc(C(=O)N2C(=S)C(c3ccccc3)=NC23CCC(C)CC3)cc1OC (configuration not stated) do in these assays?
SSB-PriA inh: 37.0*

Results for COc1ccc2nc(N(CCCn3ccnc3)C(=O)/C=C/c3cccs3)sc2c1 ?
SSB-PriA inh: 53.0*

Results for Cc1ccc(C)c(NC(=O)CSc2ncccn2)c1 ?
SSB-PriA inh: -7.0

Results for O=[N+]([O-])c1cc(C(F)(F)F)ccc1NC1CCN(Cc2ccccc2)C1 (configuration not stated) ?
RN4220 kill: -1.8; SSB-PriA inh: 42.9*; Sa ugtP lethal: 15.3; Mtb hypoxia inh: -4.4

What do the screens show for `CCCCCCCCCCCC1=C(O)C(=O)C=C(O)C1=O`?
RN4220 kill: 99.5*; SSB-PriA inh: -14.3; Sa ugtP lethal: 99.6*
